Assay results as given in article PMC5540273 (PLoS ONE, 2017).

Tests used:
Details in all cases: concentration: 1 μM,replicates: in singlicate; n = 1
MTOR = test system: MTOR
MUSK = test system: MUSK
MYLK2 = test system: MYLK2
MYLK4 = test system: MYLK4
MYLK = test system: MYLK
MYO3A = test system: MYO3A
MYO3B = test system: MYO3B
NDR1 = test system: T1, NDR1
T1 construct: gene STK38

NDR2 = test system: NDR2
NEK10 = test system: NEK10
NEK11 = test system: NEK11
NEK1 = test system: NEK1
NEK2 = test system: NEK2
NEK3 = test system: NEK3
NEK4 = test system: NEK4
NEK5 = test system: NEK5
NEK6 = test system: NEK6
NEK7 = test system: NEK7
NEK9 = test system: NEK9
NIK = test system: T2, NIK
T2 construct: gene MAP3K14
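Also: KINOMEscan kinase panel screen.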

| SMILES | %Inh (MTOR) [%] | %Inh (MUSK) [%] | %Inh (MYLK2) [%] | %Inh (MYLK4) [%] | %Inh (MYLK) [%] | %Inh (MYO3A) [%] | %Inh (MYO3B) [%] | %Inh (NDR1) [%] | %Inh (NDR2) [%] | %Inh (NEK10) [%] | %Inh (NEK11) [%] | %Inh (NEK1) [%] | %Inh (NEK2) [%] | %Inh (NEK3) [%] | %Inh (NEK4) [%] | %Inh (NEK5) [%] | %Inh (NEK6) [%] | %Inh (NEK7) [%] | %Inh (NEK9) [%] | %Inh (NIK) [%] |
| --- | --- | --- | --- | --- | --- | --- | --- | --- | --- | --- | --- | --- | --- | --- | --- | --- | --- | --- | --- | --- |
| COC(=O)c1cccc(NC(=O)NC2CCN(c3ccnc(NCc4ccc(F)cc4)n3)CC2)c1 [GSK1379860] | 23 | 0 | 7 | 0 | 0 | 0 | 0 | 0 | 0 | 1 | 7 | 0 | 0 | 0 | 6 | 0 | 0 | 4 | 0 | 8 |
| c1ccc(Oc2ccc(Nc3ccnc4ccc(-c5ccccn5)cc34)cc2)cc1 [GW407034] | 15 | 15 | 12 | 4 | 14 | 10 | 0 | 0 | 0 | 2 | 0 | 0 | 0 | 9 | 28 | 0 | 1 | 0 | 0 | 9 |
| NC(=O)Nc1sc(-c2ccc(F)cc2)cc1C(N)=O [GW789449] | 23 | 0 | 11 | 97.8 | 10 | 0 | 0 | 3 | 7 | 3 | 0 | 0 | 0 | 47 | 19 | 36 | 13 | 0 | 0 | 37 |
| CS(=O)(=O)Nc1ccc(-c2ccnc3[nH]ccc23)cc1 [GSK993273] | 9 | 24 | 27 | 95.5 | 43 | 0 | 0 | 20 | 6 | 71 | 17 | 15 | 0 | 4 | 16 | 2 | 0 | 10 | 14 | 22 |
| CC(=O)Nc1ccc(-c2cc3ncnc(SCC(=O)O)c3s2)cc1 | 3 | 12 | 9 | 14 | 6 | 5 | 0 | 0 | 8 | 25 | 0 | 0 | 1 | 12 | 6 | 0 | 4 | 1 | 5 | 11 |
| Cc1cccc(-c2nc(Nc3ccncc3)c3sccc3n2)n1 [GW869641] | 75 | 0 | 4 | 0 | 35 | 9 | 21 | 35 | 0 | 24 | 31 | 0 | 5 | 10 | 14 | 4 | 16 | 3 | 14 | 0 |
| Cn1ccc2ncnc(Oc3ccc(NC(=O)Nc4cc(C(C)(C)C)on4)c(Cl)c3)c21 | 37 | 80 | 13 | 0 | 17 | 0 | 40 | 0 | 1 | 0 | 0 | 0 | 17 | 21 | 3 | 0 | 0 | 0 | 3 | 0 |
| Cn1ccc2ncnc(Oc3ccc(NC(=O)Nc4cccc(C(F)(F)F)c4)c(Cl)c3)c21 | 33 | 94.6 | 21 | 5 | 3 | 0 | 22 | 17 | 0 | 0 | 0 | 0 | 0 | 9 | 0 | 0 | 9 | 0 | 0 | 7 |
| COc1cccc(C2=C(Nc3cccc(Cl)c3)C(=O)NC2=O)c1 [SB-341556] | 8 | 9 | 0 | 23 | 0 | 0 | 0 | 0 | 0 | 73 | 0 | 0 | 13 | 5 | 29 | 0 | 0 | 5 | 1 | 26 |
| COC(=O)c1cccc(NC(=O)NC2CCN(c3ccnc(Nc4cc(OC)c(OC)c(OC)c4)n3)C2)c1 (centres unmarked) [GSK1379767] | 26 | 5 | 25 | 14 | 11 | 43 | 0 | 18 | 38 | 3 | 0 | 52 | 22 | 17 | 0 | 100 | 0 | 37 | 26 | 32 |
| COc1cc2c(Nc3ccc(NC(=O)c4ccccc4)cc3)ncnc2cc1OCCCN1CCOCC1 [GSK301329] | 15 | 13 | 0 | 0 | 2 | 0 | 0 | 5 | 0 | 3 | 0 | 0 | 0 | 0 | 22 | 0 | 0 | 0 | 13 | 9 |
| O=C1NCCc2[nH]c(-c3ccncc3)cc21 | 0 | 34 | 20 | 5 | 33 | 7 |  | 20 | 0 | 14 | 0 | 0 | 0 | 18 | 0 | 2 | 29 | 0 | 0 | 44 |
| C[C@@H](Oc1cc(-n2cnc3cc(-c4cnn(C)c4)ccc32)sc1C(N)=O)c1ccccc1Cl [GSK580432] | 14 | 64 | 65 | 22 | 17 | 17 | 0 | 15 | 0 | 30 | 0 | 88 | 99.2 | 0 | 0 | 99.7 | 41 | 71 | 81 | 7 |
| CN1CCN(CCCNc2nccc(-c3c(-c4ccc(F)cc4)nn4cc(C(N)=O)ccc34)n2)CC1 [GW622475] | 5 | 6 | 10 | 5 | 26 | 10 | 0 | 33 | 0 | 25 | 0 | 0 | 8 | 6 | 10 | 15 | 0 | 25 | 41 | 5 |
| CS(=O)c1ccc(-c2coc3ccc(-c4n[nH]c(=O)o4)cc23)cc1 (centres unmarked) | 17 | 0 | 20 | 24 | 41 | 0 | 0 | 2 | 22 | 56 | 0 | 0 | 0 | 15 | 0 | 0 | 0 | 19 | 0 | 0 |
| Cn1ccc2ncnc(Oc3ccc(NC(=O)Nc4ccnc(C(F)(F)F)c4)c(Cl)c3)c21 | 25 | 42 | 0 | 0 | 0 | 0 | 0 | 0 | 2 | 0 | 0 | 0 | 0 | 11 | 0 | 0 | 0 | 0 | 5 | 0 |
| O=C(Nc1n[nH]c2cc(-c3ccco3)ccc12)C1CC1 [SB-737447] | 0 | 0 | 86 | 6 | 44 | 14 | 0 | 0 | 22 | 0 | 24 | 6 | 0 | 28 | 7 | 0 | 0 | 0 | 0 | 0 |

| SMILES | %Inh (MTOR) [%] | %Inh (MUSK) [%] | %Inh (MYLK2) [%] | %Inh (MYLK4) [%] | %Inh (MYLK) [%] | %Inh (MYO3A) [%] | %Inh (MYO3B) [%] | %Inh (NDR1) [%] | %Inh (NDR2) [%] | %Inh (NEK10) [%] | %Inh (NEK11) [%] | %Inh (NEK1) [%] | %Inh (NEK2) [%] | %Inh (NEK3) [%] | %Inh (NEK4) [%] | %Inh (NEK5) [%] | %Inh (NEK6) [%] | %Inh (NEK7) [%] | %Inh (NEK9) [%] | %Inh (NIK) [%] |
| --- | --- | --- | --- | --- | --- | --- | --- | --- | --- | --- | --- | --- | --- | --- | --- | --- | --- | --- | --- | --- |
| Cn1ccc2ncnc(Oc3ccc(NC(=O)Nc4cncc(C(F)(F)F)c4)c(Cl)c3)c21 | 7 | 95 | 0 | 0 | 0 | 0 | 0 | 0 | 0 | 11 | 0 | 0 | 0 | 13 | 0 | 0 | 0 | 0 | 0 | 0 |
| Cn1ccc2ncnc(Oc3ccc(NC(=O)Nc4cnn(C(C)(C)C)c4)c(Cl)c3)c21 | 0 | 21 | 4 | 11 | 0 | 1 | 9 | 6 | 8 | 14 | 0 | 0 | 0 | 12 | 0 | 6 | 2 | 0 | 0 | 0 |
| NC(=O)c1ccc(-c2cc3ncnc(SCC(=O)O)c3s2)cc1 | 39 | 0 | 0 | 0 | 0 | 0 | 3 | 31 | 0 | 0 | 0 | 0 | 0 | 35 | 0 | 0 | 7 | 0 | 0 | 0 |
| COc1cc(Nc2nccc(N3CCC(NC(=O)c4cccc(C#N)c4)C3)n2)cc(OC)c1OC (centres unmarked) [GSK1379751] | 0 | 0 | 0 | 4 | 0 | 46 | 0 | 0 | 0 | 6 | 0 | 33 | 13 | 34 | 2 | 97.1 | 33 | 11 | 0 | 27 |
| CCn1c(-c2nonc2N)nc2cncc(Br)c21 [SB-738004] | 15 | 0 | 16 | 16 | 31 | 39 | 3 | 38 | 35 | 43 | 40 | 0 | 0 | 19 | 0 | 10 | 19 | 0 | 11 | 79 |
| COc1cc2nccc(Nc3ccc(Oc4ccccc4)cc3)c2cc1OC.Cl [GI261656] | 10 | 0 | 0 | 0 | 7 | 6 | 0 | 0 | 29 | 18 | 0 | 0 | 0 | 0 | 0 | 0 | 0 | 0 | 2 | 0 |
| COc1cc2ncn(-c3cc(OCC4CCCCC4)c(C(N)=O)s3)c2cc1OC [GSK204559] | 7 | 4 | 9 | 85 | 20 | 0 | 0 | 11 | 0 | 4 | 0 | 12 | 40 | 0 | 10 | 9 | 0 | 21 | 33 | 16 |
| Cc1ccc(Nc2ccnc(Nc3ccc4c(c3)CS(=O)(=O)C4)n2)cc1O.Cl [GW579362] | 30 | 53 | 32 | 87 | 27 | 15 | 0 | 28 | 0 | 16 | 5 | 31 | 17 | 46 | 3 | 70 | 0 | 23 | 27 | 27 |
| O=C(Nc1cccc(C(F)(F)F)c1)c1cccc(Oc2ccc3nccn3n2)c1 | 0 | 12 | 0 | 0 | 6 | 0 | 0 | 80 | 0 | 0 | 52 | 0 | 0 | 17 | 0 | 12 | 2 | 0 | 0 | 36 |
| CC(C)c1nc(-c2cccc(NS(=O)(=O)c3ccccc3)c2)c(-c2ccnc(Nc3ccc4c(c3)CN(C)CC4)n2)s1 [GSK1649598] | 0 | 15 | 0 | 13 | 13 | 48 | 0 | 31 | 0 | 0 | 97.7 | 14 | 34 | 27 | 18 | 0 | 0 | 0 | 51 | 3 |
| Cl.c1ccc(Oc2ccc(Nc3ccnc4cc(-c5ccc(CN6CCNCC6)o5)ccc34)cc2)nc1 [GW567142] | 0 | 0 | 0 | 8 | 1 | 7 | 0 | 10 | 4 | 3 | 0 | 0 | 6 | 2 | 0 | 0 | 0 | 5 | 17 | 7 |
| Cc1ccc(C(=O)Nc2ccc(Oc3ccc4nc(NC(=O)C5CC5)cn4c3)c(F)c2)c(=O)n1-c1ccccc1 | 0 | 99.8 | 0 | 0 | 15 | 0 | 4 | 8 | 0 | 0 | 0 | 0 | 5 | 0 | 0 | 0 | 0 | 0 | 0 | 0 |
| CNC(=O)c1ccccc1Nc1nc(Nc2cccc(CS(C)(=O)=O)c2)ncc1C.O=CO [GSK1520489] | 2 | 69 | 18 | 99.8 | 30 | 28 | 0 | 92.2 | 80 | 14 | 66 | 71 | 78 | 86 | 70 | 100 | 83 | 94.9 | 78 | 23 |
| COc1ccc(Nc2nccc(N3CCC(NC(=O)c4cccc(C#N)c4)C3)n2)cc1 (centres unmarked) [GSK1379730] | 10 | 5 | 0 | 0 | 0 | 0 | 0 | 0 | 0 | 28 | 0 | 0 | 0 | 0 | 3 | 12 | 30 | 0 | 0 | 0 |
| CCn1c(-c2nonc2N)nc2cncc(CNC3CCNCC3)c21.Cl [SB-747651] | 30 | 9 | 4 | 0 | 8 | 5 | 0 | 1 | 0 | 20 | 11 | 0 | 0 | 15 | 28 | 2 | 0 | 6 | 38 | 13 |
| O=C(Nc1ccc(Oc2ccc3nc(NC(=O)C4CC4)cn3n2)c(F)c1)c1cccn(-c2ccccc2)c1=O | 21 | 99.5 | 0 | 0 | 0 | 0 | 0 | 3 | 0 | 0 | 0 | 0 | 0 | 8 | 0 | 54 | 6 | 0 | 0 | 0 |
